RORg inh = qHTS for inhibitors of ROR gamma transcriptional activity; Nuclear receptor ROR-gamma (Mus musculus), P51450; Drosophila S2 Gal4-RORgamma UAS-luciferase reporter, 20 h; Potency, µM (highest dose often 53.6 µM), for the others: at the highest dose activity change, negative = inhibition, most hits filed as inhibitors; hit rate 5.4% among 310,000; further: potency means the concentration at half of the fitted maximal effect; on the % scale 0 is the no-effect control and ±100 the full control effect; nearly all actives have a fitted effect of over 60% in size
Target sequence (P51450 whole entry, looked up, the tested form may be a part): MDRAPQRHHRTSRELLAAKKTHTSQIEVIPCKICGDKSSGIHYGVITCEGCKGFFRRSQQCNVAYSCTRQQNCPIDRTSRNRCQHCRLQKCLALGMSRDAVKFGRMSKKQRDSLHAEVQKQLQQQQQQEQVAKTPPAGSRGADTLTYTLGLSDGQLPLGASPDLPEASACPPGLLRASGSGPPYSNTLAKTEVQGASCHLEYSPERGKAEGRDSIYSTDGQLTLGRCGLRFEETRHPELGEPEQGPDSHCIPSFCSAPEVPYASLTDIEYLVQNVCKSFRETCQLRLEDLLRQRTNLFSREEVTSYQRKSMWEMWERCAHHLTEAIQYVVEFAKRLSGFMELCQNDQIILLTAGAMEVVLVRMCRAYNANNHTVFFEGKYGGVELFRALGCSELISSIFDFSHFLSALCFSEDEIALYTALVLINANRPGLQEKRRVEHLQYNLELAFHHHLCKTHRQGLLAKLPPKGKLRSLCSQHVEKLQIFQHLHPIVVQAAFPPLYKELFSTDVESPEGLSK
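A Gal4/UAS one-hybrid system in insect cells: metallothionein-promoter Gal4–ROR gamma fusion plus Photinus luciferase reporter. Copper sulfate 700 uM final, 20 hr ambient incubation, luminescent detection after 10 min with reagent.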
MCF10A rerep = A quantitative high throughput screen for small molecules that induce DNA re-replication in MCF 10a normal breast cells. MCF 10A DNA re-replication, Hoechst nuclear intensity, 48 h. Potency, µM (top dose mostly 46.1 µM), for the others: top-dose activity, positive = re-replication, hits mostly activators. hit rate 2.9% among 350,000. AID 624296, 2012; further: potency means the concentration at half of the fitted maximal effect; % of control where 0% means no effect; nearly all actives have a fitted effect of over 50% in size
SW480 rerep = A quantitative high throughput screen for small molecules that induce DNA re-replication in SW480 colon adenocarcinoma cells. hit rate 1.8% among 340,000. AID 624297, 2012. SW480 DNA re-replication, Hoechst DNA content imaging, 48 h. Potency, µM (highest dose often 46.1 µM), for inactives: at the top dose re-replication activation, actives largely listed as activators; further: potency means the concentration at half of the fitted maximal effect; % of control where 0% means no effect; nearly all actives have a fitted effect of over 55% in size
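First, 250 cells per well were seeded. Next, compound or vehicle (23 nL) was pinned in, plates sat 48 hr at 37 C. Finally Hoechst was added for 40 min before fluorescence scanning.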
Giardia kill = Small Molecules that selectively kill Giardia lamblia: qHTS; Giardia lamblia trophozoite viability; hit rate 0.15% among 340,000; activity change, % at 7.66 µM, hits read low; in the data active means activity change below about -80%; inconclusive means between about -30% and that limit;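 further: parasites exposed to compound for two days anaerobically before the ATP read; on the % scale 0 is the no-effect control and ±100 the full control effect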
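Viability, read as ATP luminescence: trophozoites at 100 cells/well, compound added, 48 hrs anaerobic at 37 deg C, then 15-30 min room-temperature development before reading.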
Gal4-VP16 FLuc = VP16 counterscreen qHTS for inhibitors of ROR gamma transcriptional activity. AID 2546, 2010. hit rate 3.5% among 310,000. Drosophila S2 Gal4-VP16 UAS-luciferase, luminescence, 20 h. Potency, µM (titrated, usually from 53.6 µM), for inactives: top-dose activity, negative = inhibition, usual class: inhibitors;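 further: Gal4-VP16 expression switched on by copper sulfate through the metallothionein promoter; potency means the concentration at half of the fitted maximal effect; on the % scale 0 is the no-effect control and ±100 the full control effect; nearly all actives have a fitted effect of over 50% in size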
BCR signal inh = qHTS Assay to Find Inhibitors of Chronic Active B-Cell Receptor Signaling | ABC-DLBCL IkBa-CBG/CBR reporter, luminescence ratio, 4 h | Potency, µM (titrated, usually from 46.1 µM), for the others: at the top dose activity change, negative = inhibition, usual class: inhibitors | hit rate 0.05% among 340,000 | AID 493014, 2011; active means well fitted inhibition curve with a large enough effect in the signal ratio, with a control signal flat, not every such curve was filed as active; inconclusive means small, poorly fitted or top-dose-only effect, or effect the other way, or a change in a side signal; the % refers to the signal ratio;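 further: potency means the concentration at half of the fitted maximal effect; plate controls were basal doxycycline-induced cells for no effect and cells given 10 µM MG132 for full effect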
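TMD8 human ABC-DLBCL cells with doxycycline-inducible IκBα–green luciferase fusion and unfused red luciferase, in 0.5% FBS medium; compounds up to 46 uM, 4 h at 37C. Green/red luminescence ratio, filter-overlap corrected, fitted to concentration-response curves.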
* = called active by the depositor; ? = inconclusive; / = no result shown; [ ] = remark or other dose. Hits are enriched below; roughly 8.3% of the tested compounds scored in any of these assays. Unless noted, the call rests on the fitted dose curve; in most records, active means well fitted curve in the direction sought with a large enough effect; inconclusive means small, poorly fitted or top-dose-only effect, or another doubt; inactive means no such curve, though single readings can be large; an effect the other way counts as inactive or inconclusive.

SMILES	RORg inh	MCF10A rerep	SW480 rerep	Giardia kill	Gal4-VP16 FLuc	BCR signal inh
O=C(Nc1ccccc1)Nc1nnc(-c2ccccc2)o1	43%	3%	-14%	11	-2%	-7%
Cc1cccc(N2CCN(CC(=O)N(C3CCCC3)C3CCS(=O)(=O)C3)CC2)c1C (stereo not drawn)	/	1%	-1%	-16	/	1%
COc1ccc(/C=C/C(=O)N(C)C2(C)CCS(=O)(=O)C2)cc1 (stereo not drawn)	/	3%	23µM*	-20	/	-4%
CCC(C)NC(=O)CSc1nnc(-c2c[nH]c3ccccc23)o1 (stereo not drawn)	10%	2%	3%	-12	-3%	0%
Cc1cc(N/N=C/c2ccc(O)cc2)c2cccc(C)c2n1	?	?	?	5	18µM*	?
Cc1cc(-n2c(SCC(=O)Nc3ccc(F)c(F)c3)nc3n[nH]c(C)c3c2=N)ccc1Cl	-44%	2.3µM*	?	1	?	16%
CN1CCN(CC(=O)N/N=C\c2c[nH]c3ccccc23)CC1	?	28%	9%	/	22µM*	1%
Cc1cc(C)c2c(N)c(C(=O)N/N=C/c3cccnc3)sc2n1	42%	16µM*	?	-4	-2%	6%
Cc1cccn2c(=O)nc(SCC(=O)NCCc3ccccc3)nc12	/	-2%	-6%	-17	/	?
CC(NC(=O)c1ccc(F)cc1)C(=O)NC1=NCCS1 (stereo not drawn)	-23%	3%	6.5µM*	-13	-9%	-3%
CN(C)c1ccc(/C=N/NC(=O)c2ccccc2Cl)cc1	-5%	21µM*	2.6µM*	-10	?	?
Nc1nnc(SCC(=O)Nc2nnc(-c3ccccc3)o2)s1	/	5%	-7%	-2	/	-4%
CCN(CC)S(=O)(=O)c1cccc(NC(=O)c2cc(-c3cccs3)nn2-c2ccccc2)c1	39%	-48%	8.2µM*	3	-6%	7%
CCOC(=O)Nc1ccc2c(CNC(C)c3ccccc3OC)cc(=O)oc2c1 (stereo not drawn)	-9%	18µM*	24%	?	-14%	-8%
COC(=O)C/C=C/C(C)C(OCc1cccc(-c2ccccc2)c1)C1CCCCC1 (stereo not drawn)	1%[10 µM]	/	/	/	9%[10 µM]	/
CCCCN(c1ccccc1)c1ncnc2c1cnn2-c1cccc(C)c1	/	/	/	/	/	6%
COc1ccccc1CNCC(O)Cn1c2ccccc2c2ccccc21 (stereo not drawn)	?	?	?	26	?	?
Cc1ccc(Nc2nc(N)nc(CN3CCN(c4ccccc4F)CC3)n2)cc1	11µM*	?	?	-23	-4%	-6%
COC(=O)c1ccc(C(=O)OC)c(NC(=S)N2CCCCC2C)c1 (stereo not drawn)	16µM*	1%	1%	-18	?	-1%
O=C(Cn1cnc(S(=O)(=O)N2CCCC2)c1)Nc1ccc(OC(F)(F)F)cc1	1%	7%	-5%	3	1%	-11%
COc1ccc(/C=C2\SC(=N)N(c3nccs3)C2=O)cc1OC	0.13µM*	10µM*	12µM*	-16	?	?
C/C(=N/NC(=O)c1ccc(Br)o1)C(C)C	-38%	1%	0.52µM*	-17	-15%	?
CCNC(=S)NCc1ccc2[nH]c(C)cc2c1	?	6%	0%	-18	10%	?
COc1cc(NC(=O)c2cc(C(C)C)on2)c(OC)cc1Cl	17%	1%	-1%	-12	-1%	6%
Cc1ccc(NC(=O)Cn2c(O)c(N=NC(N)=S)c3ccccc32)cc1	?	?	?	-25	?	?
SMILES	RORg inh	MCF10A rerep	SW480 rerep	Giardia kill	Gal4-VP16 FLuc	BCR signal inh
COCCn1c(C)cc(C2=NNC(=NC3CC3)SC2)c1C	1.1µM*	?	-6%	?	1.1µM*	?
CCN(CC)CCn1c(NC(=O)c2ccc(Cl)cc2)nc2ccccc21	2µM*	?	-3%	23	2.5µM*	?
Cc1ccc(C(=O)/C=C2\NCCNC2=O)cc1	?	14%	-2%	-27	3%	?
CCOC(=O)N(NC(=O)C(O)(c1ccccc1)c1ccccc1)c1ccccc1	-9%	4%	2.9µM*	-18	-4%	9%
O=C(O)c1c[nH]c2ccc(F)cc2c1=O	2%	-2%	-2%	-8	-1%	2%
COc1ccc(CCCC(=O)N/N=C/c2cccc(OC)c2O)cc1C	0.22µM*	1.5µM*	?	7	0.13µM*	?
COc1ccccc1/C=C/C(=O)NC(=S)N1CCN(C)CC1	11µM*	0%	-2%	15	16µM*	-13%
Nc1nc(CN2CCC(Cc3ccccc3)CC2)nc(Nc2ccccc2)n1	10µM*	3%	6%	-8	-26%	19%
COc1cccc(-c2nn(-c3ccccc3)cc2CN(C)Cc2ccon2)c1	-21%	13%	0%	8	-13%	?
S=C(NCCCc1ccccc1)NC1CCCCC1	4.5µM*	8%	?	0	7.1µM*	?
C=CCOc1ccc(/C=C/C(=O)OCC(=O)N(C)CC(=O)Nc2ccc(F)cc2)cc1	/	5%	-4%	-4	/	4%
COc1cccc(C2=CC(c3ccccc3)n3nnnc3N2)c1 (stereo not drawn)	?	2%	2%	0	35µM*	10%
C[C@H]1C2=C3C(CC[C@H]4C(OCc5ccc(F)cc5C(F)(F)F)OC[C@](C)([C@@H]34)N(C(=O)OC(C)(C)C)C2)C(CO)C1CO (stereo partly drawn)	1%	/	/	/	6%	/
OCc1ccccc1OCCOc1ccc(Cl)c2cccnc12	?	3%	-10%	9	12%	-25%
COc1ccccc1N1CCN(CCCn2c(=S)[nH]c3ccccc3c2=O)CC1	13µM*	7%	-6%	6	?	-6%
Cc1cc2nc(N)sc2cc1C	?	-4%	-7%	2	-6%	/
O=C(NCCN1CCOCC1)C1CC(=O)N(c2ccc(Cl)cc2)C1 (stereo not drawn)	-7%	2%	-4%	-19	-3%	6%

Screening results as filed in PubChem.
